# Unmarked numbers belong to inactive results. No rule for the calls is given here.
# Target: Pantothenate synthetase (Mycobacterium tuberculosis (strain ATCC 25618 / H37Rv)) (UniProt P9WIL5)
# Test: Recombinant Mtb pantothenate synthetase (PanC) inhibitors, coupled enzyme, confirmatory (AID 375);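 also: 0% = full reaction with vehicle and 100% = no enzyme background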
# Settings: coupled enzyme assay; at 10 µM, stronger effect = higher value
# Pantothenate synthetase (Mycobacterium tuberculosis (strain ATCC 25618 / H37Rv)), sequence (P9WIL5 whole entry, looked up): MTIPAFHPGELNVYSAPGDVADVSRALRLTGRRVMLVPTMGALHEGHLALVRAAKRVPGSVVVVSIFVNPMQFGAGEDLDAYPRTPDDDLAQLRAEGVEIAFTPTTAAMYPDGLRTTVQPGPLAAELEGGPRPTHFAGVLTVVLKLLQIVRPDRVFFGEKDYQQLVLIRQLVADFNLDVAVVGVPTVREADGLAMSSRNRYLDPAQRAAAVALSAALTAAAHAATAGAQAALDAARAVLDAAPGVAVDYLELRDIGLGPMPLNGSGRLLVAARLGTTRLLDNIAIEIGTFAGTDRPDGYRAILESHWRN
row,SMILES,inhibition
1,O=S(=O)(NCCSc1ccccc1)c1cccs1,0%
2,CCn1c(CCNC(=O)c2ccc(OC)c(OC)c2)nc2ccccc21,3%
3,COC(=O)C1=C(C)Nc2ncnn2C1c1ccc(C)o1 (stereo not given),0%
4,COc1cccc(-c2cc(C(F)(F)F)n3nc(N)nc3n2)c1,2%
5,CC(C)CCNC(=O)C(C)N(Cc1ccc(F)cc1)C(=O)c1ccc(CN2CCCCC2)o1 (stereo not given),1%
6,CCS(=O)(=O)N1CCCC(c2nc(-c3cccc(OC)c3)no2)C1 (stereo not given),0%
7,COc1ccc(C(=O)c2coc3ccc(O)c(CN4CCCCC4)c23)cc1,0%
8,Cc1ccc(-n2nc(C(=O)N3CCN(C)CC3)c3c4ccccc4n(C)c3c2=O)cc1,0%
9,CC(=O)Nc1ccc(OCC(O)CN2CCN(c3cccc(Cl)c3)CC2)cc1 (stereo not given),3%
10,c1ccc2nc(-c3nc4ccccc4[nH]3)ccc2c1,0%
11,O=C(COC(=O)c1cccc(S(=O)(=O)N2CCc3ccccc32)c1)NC1CCS(=O)(=O)C1 (stereo not given),0%
12,Cc1cc(=O)[nH]c(SCC(=O)NCc2ccco2)n1,0%
13,O=C(Cc1c[nH]c2ccccc12)N1CCc2ccccc21,3%
14,CSc1ccccc1NC(=O)CN(c1ccccc1)S(=O)(=O)N(C)C,3%
15,COc1ccc2c(c1)CCc1c(C(=O)N3CCCc4ccccc43)noc1-2,4%
16,Cc1cccc(N2CCN(C(=O)C3CCCN(S(=O)(=O)c4cnc[nH]4)C3)CC2C)c1 (stereo not given),0%
17,C=CCn1c(COc2ccc(Cl)cc2)nnc1SCC(=O)N1CC(=O)Nc2ccccc21,0%
18,CC(=O)N(CCN(C(C)=O)c1ccccc1)c1ccccc1,0%
19,O=S1(=O)N=C(Nc2nc3c(s2)CCCC3)c2ccccc21,4%
20,C=CC(O)(C#CCN(CC)CC)c1ccccc1 (stereo not given),3%

row,SMILES,inhibition
1,CN(C)CC(=O)N1c2ccccc2CCc2ccc(NC(=O)c3ccc(N)cc3)cc21,0%
2,CCCN(CCC)c1nc2ccccc2n2c(C)nnc12,4%
3,O=C(NC1CCCC1)c1ccc(S(=O)(=O)N2CCCC2)cc1,0%
4,C(=N\c1c(-c2ccccc2)nc2n1CCS2)/c1ccccc1,4%
5,CCCC(=O)O[C@]1(C(=O)CCl)[C@@H](C)C[C@H]2[C@@H]3CCC4=CC(=O)C=C[C@]4(C)[C@@]3(F)C(=O)C[C@@]21C,0%
6,COc1cc(NS(=O)(=O)N2CCCC2)cc(OC)c1OC,0%
7,CCN(CC)CCn1c2ccccc2c2nc(C)sc21,1%
8,CCOC(=O)c1ccccc1NC(=O)Cn1cnc2c(cnn2-c2ccc(OC)cc2)c1=O,0%
9,CCC(=O)c1ccc(OCC(O)CN2CCN(S(=O)(=O)N3CCCCC3)CC2)cc1 (stereo not given),1%
10,CCC(C)(C)NC(=O)CN(C(=O)c1snc(C(N)=O)c1N)c1ccc2c(c1)OCO2,11%
11,COc1ccc(-n2c(SCC(=O)Nc3ccc(C(=O)O)cc3)nnc2-c2cccs2)cc1,0%
12,Clc1cccc(-c2nnc3sc(-c4ccccc4)nn23)c1,0%
13,CCOC(=O)c1sc2nc(SCC(=O)NCc3ccco3)n(Cc3ccccc3)c(=O)c2c1C,0%
14,COCCn1nnnc1C(c1cccs1)N1CCN(c2cc(C)ccc2C)CC1 (stereo not given),0%
15,O=C(CN1C(=O)NC(Cc2ccccc2)C1=O)Nc1ccccc1 (stereo not given),0%
16,COC(=O)c1sc(N2C(=O)C(O)=C(C(=O)c3ccc(C)o3)C2c2ccc(F)cc2)nc1C (stereo not given),8%
17,CC1=NN(c2ccccc2)C(=O)C1,0%
18,COC(=O)CCCCCc1ccc(C(C)=O)s1,4%
19,COc1cc2[nH]c(=O)n(CCC(=O)N3CCc4ccccc4C3)c(=O)c2cc1OC,0%
20,O=C1CC(c2ccco2)=Nc2ccccc2N1,6%
